{"source": "the antibiotic and cytotoxicity screens of Wong et al. (2023)", "note": "Screen size: about 39,000 compounds; about 1,500 (3.8%) were called active. What follows is part of a selection rich in actives, with near analogues and random picks from the rest.", "data": [{"system": "HSkMC (human skeletal muscle cells)", "experiment": "cytotoxicity call (relative viability < 0.9)", "conditions": "10 µM", "values": [{"molecule": "CO[C@H](CN(C)S(=O)(=O)c1cccc(Cl)c1)[C@H](C)CN([C@H](C)CO)S(=O)(=O)c1ccc(Cl)cc1", "cytotoxicity call": "inactive"}, {"molecule": "O=C(Nc1ncc(SCCN2CCCC2)s1)[C@]1(c2ccc(S(=O)(=O)C3CC3)cc2)C[C@H]1C1CCCCC1", "cytotoxicity call": "active"}, {"molecule": "CCCC(=O)Nc1nc2[nH]c(C)cc(=O)n2n1", "cytotoxicity call": "inactive"}, {"molecule": "C[C@H](CO)N1C[C@H](C)[C@H](CN(C)Cc2ccc(C(F)(F)F)cc2)Oc2ccc(NC(=O)Nc3ccccc3)cc2CC1=O", "cytotoxicity call": "active"}, {"molecule": "C[C@H]1CN([C@@H](C)CO)C(=O)c2cccc(NS(=O)(=O)c3cccs3)c2O[C@@H]1CN(C)Cc1ccc(Oc2ccccc2)cc1", "cytotoxicity call": "inactive"}, {"molecule": "C[C@@H]1CN([C@H](C)CO)C(=O)c2cc(NC(=O)Nc3cccc4ccccc34)ccc2O[C@@H](C)CCCCO[C@@H]1CN(C)S(=O)(=O)c1ccc(F)cc1", "cytotoxicity call": "inactive"}, {"molecule": "C[C@@H]1CN([C@@H](C)CO)C(=O)c2cc(NC(=O)Cc3ccccc3)ccc2O[C@@H](C)CCCCO[C@@H]1CN(C)C(=O)c1ccccc1", "cytotoxicity call": "inactive"}, {"molecule": "Cc1ccc(S(=O)(=O)Nc2ccc3c(c2)C(=O)N([C@H](C)CO)C[C@H](C)[C@@H](CN(C)C(=O)NC(C)C)O3)cc1", "cytotoxicity call": "inactive"}, {"molecule": "COc1ccc([Si](C)(C)[C@H]2[C@H](CC(=O)N3Cc4ccccc4C[C@H]3CO)O[C@@]3(C(=O)N(C)c4c(Br)cc(C)cc43)[C@@H]2C)cc1", "cytotoxicity call": "active"}, {"molecule": "O=C(C[C@H]1C[C@H]2c3cc(NS(=O)(=O)c4ccc(F)cc4)ccc3O[C@H]2[C@@H](CO)O1)N1CCCCC1", "cytotoxicity call": "inactive"}, {"molecule": "COc1ccc(S(=O)(=O)N[C@H]2C=C[C@H](CC(=O)N3CCC(Cc4ccccc4)CC3)O[C@H]2CO)cc1", "cytotoxicity call": "inactive"}, {"molecule": "C[C@H]1CN([C@@H](C)CO)C(=O)c2cc(NC(=O)CCCCCC(=O)Nc3ccccc3N)ccc2O[C@@H]1CN(C)S(C)(=O)=O", "cytotoxicity call": "inactive"}, {"molecule": "C[C@H](CO)N1C[C@H](C)[C@H](CN(C)C(=O)Nc2ccc(C(F)(F)F)cc2)Oc2c(NC(=O)Nc3ccccc3)cccc2C1=O", "cytotoxicity call": "inactive"}, {"molecule": "O=C(N[C@H]1CC=CC[C@H](CC(=O)N(CCO)Cc2ccccc2)C(=O)N[C@@H](Cc2ccccc2)COC1=O)OCC1c2ccccc2-c2ccccc21", "cytotoxicity call": "active"}, {"molecule": "c1cc(CCN2CCNCC2)ccn1", "cytotoxicity call": "inactive"}, {"molecule": "C[C@H](CO)N1C[C@H](C)[C@H](CN(C)C(=O)Nc2cccc3ccccc23)Oc2c(NS(=O)(=O)c3ccc(F)cc3)cccc2C1=O", "cytotoxicity call": "active"}, {"molecule": "CCN(CC)CCN(Cc1ccc(-c2ccc(C(F)(F)F)cc2)cc1)C(=O)Cn1c(SCc2ccc(F)cc2)nc(=O)c2c1CCC2", "cytotoxicity call": "active"}, {"molecule": "CO[C@H]1C[C@H](O[C@H]2[C@H](C)O[C@@H](O[C@@H]3/C(C)=C/C[C@@H]4C[C@@H](C[C@]5(C=C[C@H](C)[C@@H](C6CCCCC6)O5)O4)OC(=O)[C@@H]4C=C(C)[C@@H](O)[C@H]5OC/C(=C\\C=C\\[C@@H]3C)[C@]54O)C[C@@H]2OC)O[C@@H](C)[C@@H]1O", "cytotoxicity call": "inactive"}, {"molecule": "CCS(=O)(=O)Nc1ccc2c(c1)C(=O)N(C)[C@@H]1CC[C@H](CC(=O)NCCCN3CCOCC3)O[C@@H]1CO2", "cytotoxicity call": "inactive"}, {"molecule": "C[C@@H]1CN([C@@H](C)CO)C(=O)Cc2cc(NC(=O)Nc3ccc(F)cc3)ccc2O[C@H]1CN(C)CC1CCCCC1", "cytotoxicity call": "inactive"}, {"molecule": "COc1ccc(-c2oc3c(CC=C(C)C)c(O[C@@H]4O[C@H](CO)[C@@H](O)[C@H](O)[C@H]4O)cc(O)c3c(=O)c2O[C@@H]2O[C@@H](C)[C@H](O)[C@@H](O)[C@H]2O)cc1", "cytotoxicity call": "active"}, {"molecule": "C[C@H]1CN([C@@H](C)CO)C(=O)c2cc(NS(=O)(=O)c3ccccc3)ccc2O[C@@H]1CN(C)S(=O)(=O)c1ccc(F)cc1", "cytotoxicity call": "inactive"}, {"molecule": "C[C@H]1CN([C@@H](C)CO)C(=O)c2cc(NC(=O)Nc3ccc(F)cc3)ccc2O[C@@H]1CN(C)Cc1ccc(Cl)c(Cl)c1", "cytotoxicity call": "inactive"}, {"molecule": "COc1ccc(S(=O)(=O)Nc2ccc3c(c2)C(=O)N([C@H](C)CO)C[C@@H](C)[C@@H](CN(C)Cc2ccncc2)O3)cc1", "cytotoxicity call": "inactive"}, {"molecule": "CCC(=O)OC(CC(=O)O)C[N+](C)(C)C.[Cl-]", "note": "(configuration not stated)", "cytotoxicity call": "inactive"}, {"molecule": "C[C@H](CO)N1C[C@H](C)[C@H](CN(C)S(=O)(=O)c2ccc(C(F)(F)F)cc2)OCc2ccccc2-c2ccccc2C1=O", "cytotoxicity call": "inactive"}, {"molecule": "CCCN1C[C@H](C)[C@@H](O)[C@](C)(O)[C@@H](CC)OC(=O)[C@H](C)[C@@H](O[C@H]2C[C@@](C)(OC)[C@@H](O)[C@H](C)O2)[C@H](C)[C@@H](O[C@@H]2O[C@H](C)C[C@H](N(C)C)[C@H]2O)[C@](C)(O)C[C@H]1C", "cytotoxicity call": "inactive"}, {"molecule": "C[C@@H]1CN([C@H](C)CO)C(=O)c2c(c3ccccc3n2C)-c2ccccc2CO[C@@H]1CN(C)Cc1cccc(C(F)(F)F)c1", "cytotoxicity call": "inactive"}, {"molecule": "C[C@@H]1CN([C@@H](C)CO)C(=O)c2cc(NC(=O)c3ccncc3)ccc2O[C@@H](C)CCCCO[C@H]1CN(C)C(=O)Nc1ccccc1", "cytotoxicity call": "inactive"}, {"molecule": "C[C@H]1CN([C@@H](C)CO)C(=O)c2cccc(NC(=O)Nc3ccc(C(F)(F)F)cc3)c2O[C@H]1CN(C)Cc1ccc(Cl)c(Cl)c1", "cytotoxicity call": "active"}, {"molecule": "C[C@H](CO)N1C[C@H](C)[C@H](CN(C)C(=O)Nc2ccc(C(F)(F)F)cc2)OCCCC[C@H](C)Oc2ccc(NC(=O)Cc3ccccc3)cc2C1=O", "cytotoxicity call": "inactive"}, {"molecule": "C[C@H]1CN([C@@H](C)CO)C(=O)Cc2cc(NC(=O)CCCCCC(=O)Nc3ccccc3N)ccc2O[C@@H]1CN(C)Cc1ccc(Cl)c(Cl)c1", "cytotoxicity call": "inactive"}, {"molecule": "C[C@@H]1CN([C@H](C)CO)C(=O)c2cc(NS(=O)(=O)c3ccccc3)ccc2O[C@@H]1CN(C)Cc1ccc(-c2ccccc2)cc1", "cytotoxicity call": "inactive"}, {"molecule": "C[C@@H]1CCCCO[C@H](CN(C)Cc2ccc(Cl)c(Cl)c2)[C@@H](C)CN([C@@H](C)CO)C(=O)c2cc(NC(=O)c3ccccc3)ccc2O1", "cytotoxicity call": "inactive"}, {"molecule": "C[C@H](CO)N1C[C@H](C)[C@H](CN(C)CC2CCCCC2)Oc2ccc(NC(=O)Nc3ccc(C(F)(F)F)cc3)cc2CC1=O", "cytotoxicity call": "active"}, {"molecule": "COc1ccccc1C#Cc1ccc2c(c1)O[C@@H](CN(C)Cc1cncnc1)[C@H](C)CN([C@H](C)CO)S2(=O)=O", "cytotoxicity call": "active"}, {"molecule": "C[C@H](CO)N1C[C@H](C)[C@H](CN(C)S(C)(=O)=O)Oc2ccc(NC(=O)Nc3ccc(C(F)(F)F)cc3)cc2CC1=O", "cytotoxicity call": "inactive"}, {"molecule": "C[C@@H]1CN([C@@H](C)CO)C(=O)c2c(c3ccccc3n2C)-c2ccccc2CO[C@@H]1CN(C)Cc1ccc(-c2ccccc2)cc1", "cytotoxicity call": "active"}, {"molecule": "C[C@@H]1CCCCO[C@H](CN(C)C(=O)Nc2ccc3c(c2)OCO3)[C@H](C)CN([C@H](C)CO)C(=O)c2cc(NC(=O)c3ccccc3)ccc2O1", "cytotoxicity call": "inactive"}, {"molecule": "CC(C)NC(=O)Nc1cccc2c1O[C@H](CN(C)C(=O)Nc1ccc3c(c1)OCO3)[C@@H](C)CN([C@@H](C)CO)C2=O", "cytotoxicity call": "inactive"}, {"molecule": "COc1cc(C(=O)NCc2ccc(OCCN(C)C)cc2)cc(OC)c1OC.Cl", "cytotoxicity call": "inactive"}, {"molecule": "O=C(C[C@@H]1C[C@H]2c3cc(NC(=O)NC4CCCC4)ccc3O[C@H]2[C@H](CO)O1)NCc1ccc2c(c1)OCO2", "cytotoxicity call": "inactive"}, {"molecule": "C[C@@H]1CCCCO[C@@H](CN(C)C(=O)Nc2ccc(C(F)(F)F)cc2)[C@H](C)CN([C@H](C)CO)C(=O)c2cc(NC(=O)Cc3ccccc3)ccc2O1", "cytotoxicity call": "inactive"}, {"molecule": "C[C@H](CO)N1C[C@H](C)[C@H](CN(C)Cc2ccc3c(c2)OCO3)Oc2ccc(NC(=O)Nc3ccc(C(F)(F)F)cc3)cc2CC1=O", "cytotoxicity call": "inactive"}, {"molecule": "CCCNC(=O)N1C[C@@H](O)COC[C@H]2O[C@H](CC(=O)NCc3ccncn3)CC[C@@H]21", "cytotoxicity call": "inactive"}, {"molecule": "COCC(=O)Nc1ccc2c(c1)OC[C@@H](C)N(C(=O)Cc1ccccn1)C[C@@H](C)[C@H](OC)CN(C)C2=O", "cytotoxicity call": "inactive"}, {"molecule": "Cc1ccc(S(=O)(=O)N(C)C[C@H]2Oc3ccc(N(C)C)cc3CC(=O)N([C@H](C)CO)C[C@@H]2C)cc1", "cytotoxicity call": "inactive"}, {"molecule": "Cc1ncc[nH]1", "cytotoxicity call": "inactive"}, {"molecule": "C[C@@H]1CN([C@@H](C)CO)S(=O)(=O)c2ccc(C#Cc3ccccc3F)cc2O[C@@H]1CN(C)C(=O)c1ccc2c(c1)OCO2", "cytotoxicity call": "inactive"}, {"molecule": "C[C@H](CO)N1C[C@H](C)[C@@H](CN(C)C(=O)Nc2ccc(C(F)(F)F)cc2)Oc2ncc(-c3ccc(C#N)cc3)cc2C1=O", "cytotoxicity call": "inactive"}, {"molecule": "C[C@@H]1CN([C@@H](C)CO)C(=O)c2cc(NC(=O)Cn3cnnn3)ccc2O[C@@H]1CN(C)Cc1ccccc1", "cytotoxicity call": "inactive"}, {"molecule": "C[C@@H]1CCCCO[C@H](CN(C)C(=O)Cc2ccccc2)[C@H](C)CN([C@@H](C)CO)C(=O)c2cc(NS(=O)(=O)c3cccs3)ccc2O1", "cytotoxicity call": "inactive"}, {"molecule": "COc1ccccc1CNC(=O)C[C@@H]1C[C@@H]2c3cc(NC(=O)Nc4ccc(C(F)(F)F)cc4)ccc3O[C@@H]2[C@@H](CO)O1", "cytotoxicity call": "inactive"}, {"molecule": "COc1cccc(S(=O)(=O)Nc2ccc3c(c2)[C@@H]2C[C@H](CC(=O)NCc4ccccc4F)O[C@H](CO)[C@@H]2O3)c1", "cytotoxicity call": "inactive"}, {"molecule": "CCCCCCCCCC(=O)N[C@@H](Cc1c[nH]c2ccccc12)C(=O)N[C@H](CC(N)=O)C(=O)N[C@@H](CC(=O)O)C(=O)N[C@@H]1C(=O)NCC(=O)N[C@@H](CCCN)C(=O)N[C@@H](CC(=O)O)C(=O)N[C@H](C)C(=O)N[C@@H](CC(=O)O)C(=O)NCC(=O)N[C@H](CO)C(=O)N[C@@H]([C@H](C)CC(=O)O)C(=O)N[C@@H](CC(=O)c2ccccc2N)C(=O)O[C@@H]1C", "cytotoxicity call": "inactive"}, {"molecule": "COc1ccc(NC(=O)Nc2ccc3c(c2)CC(=O)N([C@H](C)CO)C[C@H](C)[C@H](CN(C)Cc2ccc(-c4ccccc4)cc2)O3)cc1", "cytotoxicity call": "inactive"}, {"molecule": "C[C@@H]1CN([C@@H](C)CO)C(=O)c2cc(NC(=O)Nc3ccccc3)ccc2O[C@@H](C)CCCCO[C@@H]1CN(C)CC1CCCCC1", "cytotoxicity call": "active"}, {"molecule": "COc1ccc(S(=O)(=O)N2c3ccc(Cl)cc3[C@](O)(c3ccccc3Cl)[C@@H]2C(=O)N2CCC[C@H]2C(N)=O)cc1OC", "cytotoxicity call": "inactive"}, {"molecule": "CC(C)CC#Cc1cnc2c(c1)C(=O)N([C@@H](C)CO)C[C@@H](C)[C@@H](CN(C)S(=O)(=O)c1cn(C)cn1)O2", "cytotoxicity call": "inactive"}, {"molecule": "Cc1ccc(S(=O)(=O)N(C)C[C@@H]2Oc3c(NC(=O)c4cnccn4)cccc3C(=O)N([C@H](C)CO)C[C@@H]2C)cc1", "cytotoxicity call": "inactive"}, {"molecule": "CCOc1cc2ncc(C#N)c(Nc3ccc(OCc4ccccn4)c(Cl)c3)c2cc1NC(=O)/C=C/[C@H]1CCCN1C", "cytotoxicity call": "inactive"}, {"molecule": "O=C(CCCCCNC(=O)OCc1ccc(CO[C@@H]2C[C@H](C3CCCCC3)C=C(C(=O)N3CCN(Cc4ccc5c(c4)OCO5)CC3)O2)cc1)NO", "cytotoxicity call": "inactive"}]}]}
